Screening results from PubChem.
Giardia kill: kills Giardia lamblia; activity change, % at 7.66 µM, hits read low; Giardia lamblia trophozoite viability; 340,000 tested, 0.15% active; in the data active means activity change below about -80%; inconclusive means between about -30% and that limit;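 further: parasites exposed to compound for two days anaerobically before the ATP read; on the % scale 0 is the no-effect control and ±100 the full control effect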
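Anaerobic 48 hrs incubation at 37 deg C of 100 trophozoites/well with test compounds; ATPLite 1-Step luminescence, 15-30 min RT, reports cellular ATP as viability.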
IDH1 R132H inh: human IDH1 R132H inhibition; O75874; IDH1-R132H enzyme, NADPH consumption, diaphorase/resazurin fluorescence; Potency, µM (series often up to 76.6 µM), for the others: at the top dose activity change, negative = inhibition, most hits filed as inhibitors; 390,000 tested, 0.093% active; further: potency means the concentration at half of the fitted maximal effect; on the % scale 0 is the no-effect control and ±100 the full control effect; nearly all actives have a fitted effect of over 65% in size
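IDH1-R132H (0.5 ug/mL) preincubated 30 min with compound, then NADPH (0.016 mM) and alpha-KG (2 mM) added; 80 min at RT, pH 7.5. Remaining NADPH coupled via diaphorase/resazurin to fluorescence (540/590 nm); concentration-response curves normalized to no-enzyme control.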
rTrxR1 inhibitor: rat TrxR1 inhibition | 390,000 tested, 1% active | recombinant rTrxR1, NADPH fluorescence consumption, selenite substrate | AID 588453 | Potency, µM (highest dose often 114 µM), for inactives: top-dose activity change, negative = inhibition, hits mostly inhibitors; further: potency means the concentration at half of the fitted maximal effect; on the % scale 0 is the no-effect control and ±100 the full control effect; nearly all actives have a fitted effect of over 65% in size
Target sequence (O89049 whole entry, looked up): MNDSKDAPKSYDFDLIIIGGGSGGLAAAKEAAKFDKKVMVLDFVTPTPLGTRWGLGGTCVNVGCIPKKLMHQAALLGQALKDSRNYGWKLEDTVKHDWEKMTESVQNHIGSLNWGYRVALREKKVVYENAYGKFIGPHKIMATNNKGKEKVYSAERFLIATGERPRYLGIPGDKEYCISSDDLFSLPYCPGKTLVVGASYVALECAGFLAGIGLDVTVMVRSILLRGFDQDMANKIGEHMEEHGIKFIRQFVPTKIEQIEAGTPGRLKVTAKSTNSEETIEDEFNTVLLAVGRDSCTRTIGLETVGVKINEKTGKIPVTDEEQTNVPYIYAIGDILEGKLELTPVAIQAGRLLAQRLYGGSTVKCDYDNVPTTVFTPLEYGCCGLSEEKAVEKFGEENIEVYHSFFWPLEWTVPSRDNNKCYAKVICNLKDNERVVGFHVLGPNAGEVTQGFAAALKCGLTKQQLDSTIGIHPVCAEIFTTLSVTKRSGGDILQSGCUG
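Rat TrxR1 (90 nM in the dispensed reagent) was pre-reduced with 400 uM NADPH for 5 min at room temperature, then incubated with compound for 15 min. After 400 uM selenite was added, NADPH fluorescence (Ex 340/Em 450 nm) was followed for 8 min.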
TrxR1 substrate: rat thioredoxin reductase 1 substrate activity | O89049 | purified TrxR1 substrate turnover, NADPH consumption readout | Potency, µM (doses to about 114 µM), for inactives: top-dose activity change, negative = substrate turnover | 390,000 tested, 0.01% active | AID 588456; further: potency means the concentration at half of the fitted maximal effect; on the % scale 0 is the no-effect control and ±100 the full control effect; nearly all actives have a fitted effect of over 50% in size
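Rat TrxR1, dispensed at 90 nM, was prereduced with 400 uM NADPH (final) for 5 min at ~22 deg C, then incubated with compound 15 min before 400 uM selenite. A first-read NADPH fluorescence drop versus no-compound background flagged substrates.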
IL-2 act: activators of IL-2. IL-2 activation reporter assay, cell-based qHTS; stimulated with anti-CD3/CD4/CD28 beads; in transgenic mouse T cells. activation, % (series mostly up to about 46 µM). 360,000 tested, 0.065% active. AID 652025; in the data active means activation above about 50%; inconclusive means mostly about 30% to 49%; further: 0% is about no effect
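Using fluorescent plate cytometry, EGFP and DsRed are detected in transgenic mouse T cells stimulated 18 h at 37 degrees C with antibody-coated beads after 60 min compound pretreatment.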
BRCA1 expr up: increases BRCA1 expression; MCF7-BRCA1-FFLuc reporter, luminescence, 48 h; response scale: scaled: vehicle 0%, 10 µM genistein 100%; Potency, µM (series often up to 46.1 µM), for the others: at the highest dose activation, actives largely listed as activators; 380,000 tested, 1.1% active; AID 624202; further: potency means the concentration at half of the fitted maximal effect; nearly all actives have a fitted effect of over 80% in size
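Luminescence from a BRCA1-driven firefly luciferase in MCF7 cells was read after 48 h compound exposure at 37 C. Data normalized against DMSO and a 10microM genistein activation control, then curve-fitted across the titration.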
The depositor's hits bear a star; u = inconclusive; x = no result shown; ! = not active in a repeat; [ ] = remark or other dose. Shown are actives, neighbours in structure and some others; about 2.2% of the full set was active somewhere. Unless noted, the call rests on the fitted dose curve; in most records, active means well fitted curve in the direction sought with a large enough effect; inconclusive means small, poorly fitted or top-dose-only effect, or another doubt; inactive means no such curve, though single readings can be large; an effect the other way counts as inactive or inconclusive.

SMILES	Giardia kill	IDH1 R132H inh	rTrxR1 inhibitor	TrxR1 substrate	IL-2 act	BRCA1 expr up
COc1cc(OC)cc(C(=O)/C=C2\Sc3ccccc3N2C)c1	-10	-12%	-8%[57.1 µM]	-7%[57.1 µM]	0	48%
C/C=C(\C)C(=O)N1CC2(CC(c3cccc(NC(=O)COc4ccc(Cl)cc4)c3)=NO2)C[C@@H]1C(N)=O (some centres not stated)	-17	8%	1%[57.1 µM]	-8%[57.1 µM]	0	27%
O=C1C(Cl)=C(Nc2ccccc2O)C(=O)N1c1ccccc1	1	4%	45µM*	-4%	-3	-25%
COc1c(C)cccc1C(=O)Nc1ccc(N2CCOCC2)c(Cl)c1	-4	29%	20%[57.1 µM]	16%[57.1 µM]	-1	2.5µM*
CCOc1ccc(N2C(=O)CC(NCc3ccc(S(N)(=O)=O)cc3)C2=O)cc1 (configuration not stated)	9	-8%	-8%	-5%	-2	5%
Cc1ccc(NC(=O)Nc2cccs2)cc1	-4	10%	-9%[57.1 µM]	-24%[57.1 µM]	-1	1.3µM*
COc1ccccc1NC(=O)CSc1nc2c(oc3ccccc32)c(=O)n1-c1ccc(C)cc1	x	-22%	13%	0%	x	0%
O=C(/C=C/c1ccc(F)cc1)NC(=S)Nc1ccccc1O	8	1%	17%	2%	1	13µM*
Cc1cc(=O)[nH]c(-c2ccccc2)n1	5	-5%	12%[57.1 µM]	-3%	0	9%
CC1Sc2ccc(S(=O)(=O)CCC(=O)N(C)Cc3ccco3)cc2NC1=O (configuration not stated)	6	6%	7%[57.1 µM]	7%[57.1 µM]	-3	-21%
CCOc1ccc(NC(=O)c2ccc3c(c2)CCN3S(=O)(=O)c2ccc(Cl)cc2)cc1	x	-13%	17%	-3%	x	x
Cc1onc(C(=O)Nc2sc3c(c2C#N)CCCC3)c1[N+](=O)[O-]	-4	0%	16µM*	-3%	-3	-35%
COc1cccc(/C=C/C(=O)OCC(=O)c2ccccc2)c1OC	53	-1%	72%	20%	1	11µM*
Nc1nc(N)nc(-c2cccc(Br)c2)n1	-13	5%	4%	-3%	0	13µM*
CCCCn1c(=O)[nH]c2nc3cc(N)ccc3nc2c1=O	-6	5%	u	-4%[57.1 µM]	4	u
Cc1ccc(C(=O)NC(C#N)=C(Cl)Cl)cc1	-8	-9%	3.2µM*	2%[57.1 µM]	-1	-91%
CCOc1ccccc1CN1CCc2nc(Nc3ccc4c(c3)OCCO4)ncc2C1	x	-3%	14%[57.1 µM]	3%[57.1 µM]	x	x
COc1ccccc1C(=O)NCCC(=O)Nc1nc2ccccc2[nH]1	-9	-9%	6%[57.1 µM]	1%[57.1 µM]	0	-6%
Cc1ccc(N2C(=O)[C@@H]3[C@H](C2=O)C2CCCN2[C@@H]3C(=O)c2ccccc2)cc1 (some centres not stated)	-4	-4%	-25%[57.1 µM]	0%[57.1 µM]	-1	-26%
Cc1ccc(NC(=O)C(Cc2ccccc2)NS(=O)(=O)c2cccs2)cc1Cl (configuration not stated)	x	7%	5%	7%[2.29 µM]	x	0%
N#C/C(=C\c1ccc(N2CCOCC2)o1)C(=O)Nc1ccc(O)cc1	6	1%	-9%[57.1 µM]	-3%[57.1 µM]	5	49%
CCOCCCNC(=O)/C(C#N)=C/c1ccc([N+](=O)[O-])o1	-5	-1%	3.2µM*	-6%[57.1 µM]	-1	-10%
N#C/C(=C/c1ccc(N2CCOCC2)o1)c1ccc(Br)cc1	10	7%	11µM*	-17%	0	-32%
COc1ccc(N(CC(=O)Nc2cc(OC)cc(OC)c2)S(=O)(=O)c2c(C)noc2C)cc1	x	-8%	13%	-5%	x	-38%
COc1ccc2c(c1)NC(c1cccnc1)=NC(c1ccc(F)cc1)=N2	x	x	11%	-6%	x	x
SMILES	Giardia kill	IDH1 R132H inh	rTrxR1 inhibitor	TrxR1 substrate	IL-2 act	BRCA1 expr up
Cc1c(Cn2cnc3c(cnn3C(C)(C)C)c2=O)cccc1C(F)(F)F	x	x	7%	-6%	x	x
Cc1nc(-c2ccc3c(c2)OCCO3)cs1	29	8%	12%	6%	0	7.9µM*
CCc1ccc(/C=C2/SC(=S)N(CCC(=O)Nc3cccnc3)C2=O)cc1	-12	-5%	6%	-1%	54*	-32%
CN1CC[C@H](c2c(O)cc(O)c3c(=O)cc(-c4ccccc4Cl)oc23)[C@@H](O)C1	5	x	-1%	-2%	x	0%
CCn1c(COc2ccc(OC)cc2)nc2ccccc21	-9	2%	2%	-1%	3	11µM*
COC(=O)C(=Cc1ccccc1[N+](=O)[O-])C(=O)OC	12	-8%	56µM*	3%	-1	-71%
Cc1cc(=O)oc2cc(OCC(=O)Nc3nnc(CC(C)C)s3)ccc12	3	-2%	-14%	1%	-1	2%
Cc1ccc(N(C(=O)CCC(=O)Nc2cc(C)on2)C(C(=O)NC2CCCC2)c2cccs2)cc1 (configuration not stated)	-5	-17%	0%	-5%	2	-21%
Cc1ccc(-c2csc(NC(=O)CSc3nc(C)cs3)n2)cc1	-5	4%	13%	6%	-1	11µM*
CC(C)C(=O)Nc1cccc(-c2cnc3ccccc3n2)c1	-4	5%	10%	-4%	1	11µM*
CCOC(=O)C1CCCN(C(=O)c2ccc(-c3ccc([N+](=O)[O-])cc3)o2)C1 (configuration not stated)	7	2%	10µM*	0%	-5	33%
O=C(CSc1nnc(NC(=O)c2cccc(F)c2)s1)NCC1CCCO1 (configuration not stated)	-12	3%	-12%	-7%	-2	45%
Cc1ccsc1C=Nc1ccc(O)cc1	-5	14%	56µM*	u	0	-99%
Cn1ccnc1Sc1cc(NCCCO)c([N+](=O)[O-])c2nonc12	-10	5%	u	9%[57.1 µM]	-1	-22%
COc1cc(N=c2ssnc2Cl)c(OC)cc1Cl	-8	46µM*	u	-13%[57.1 µM]	-1	-15%
COc1ccc(CNC(=O)Cc2c(C)c3c(cc(C)c4c(C)coc43)oc2=O)cc1	x	-5%	15%	1%	x	x
COc1cc(C#Cc2c(C=O)n(C)c3ccccc23)cc(OC)c1	6	-5%	9%[57.1 µM]	16%[57.1 µM]	51*	-16%
COc1ccc(OC)c(NC(=O)c2cccc3c2C(=O)N(C2CCCCC2)C3)c1	-16	0%	22µM*!	7%	-1	-6%
COc1cc(C2c3c(-c4ccccc4O)n[nH]c3C(=O)N2CCO)ccc1OCC(C)C (configuration not stated)	x	-27%	8%	1%	x	x
